Experimental data taken from PubChem BioAssay.

Test system: not listed separately
Test: small-molecule microarray binders of probe aLefty2, primary screen, biochemical, biotinylated probe, 635/667 nm fluorescence (AID 1094);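 further: score merges spot fluorescence near 667 nm with spot signal-to-noise ratio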
Conditions: higher = more signal

Structure (SMILES)	composite z-score
CC(C)C(=C=CC[C@@H](O)c1ccccc1OCCO)C[C@@H](O)c1cc(Cl)cc(Cl)c1O	-0.108
COc1ccc(C#Cc2ccc3c(c2)[C@]2(C(=O)N3)[C@H](C(=O)Nc3nc4ccccc4s3)[C@H]3C(=O)O[C@H](c4ccccc4)[C@H](c4ccccc4)N3[C@@H]2c2ccc(OCCO)cc2)cc1	-0.0412
CC(=O)n1cc(C(O)C2C=CC3C(=O)N(c4ccccc4)C(=O)C3N2Nc2ccccc2F)c2ccccc21 (stereo unspecified)	-0.138
COCCOC(=O)N1C(=O)[C@@]2(c3cc(C#CC4(O)CCCCCC4)ccc31)[C@H](c1ccc(OCCO)cc1)N1[C@H](c3ccccc3)[C@H](c3ccccc3)OC(=O)[C@H]1[C@@H]2C(N)=O	0.0494
COc1cc2c(cc1O)C(c1ccc(CN3CCCC3)cc1)N(Cc1ccc([N+](=O)[O-])o1)CC2 (stereo unspecified)	-0.299
COc1ccc(CCNC(=O)[C@@]2(C)c3ccccc3C(=O)N(Cc3cc(C(F)(F)F)cc(C(F)(F)F)c3)[C@H]2c2ccc(CO)cc2)cc1	0.795

Test system: Noggin (protein binding on small-molecule microarray)
Test: Noggin binders on small-molecule microarray, primary screen, biochemical, 635/667 nm fluorescence (AID 1095);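 further: score merges 667 nm feature fluorescence with signal to noise over triplicate slides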
Conditions: 635 nm fluorescence, higher = more signal

Structure (SMILES)	composite z-score
O=C1C2C=CC(C(O)c3ccc([N+](=O)[O-])cc3)N(Nc3ccccc3)C2C(=O)N1c1ccccc1 (stereo unspecified)	-0.456
CC(=O)NCCCC[C@@H]1NC(=O)[C@H]2C[C@@H](C(=O)NCCCCCC[N+](C)(C)C)[C@@H](c3ccc(O)cc3)N2C1=O	1.46
CCCC[C@H]1OB(O)C[C@H]2C1=C(COC)C[C@H]1C(=O)C=CC(=O)[C@H]12	0.747
C[C@@H](OCc1ccccc1)C1NC(=O)[C@@]23C(=O)N[C@@H](Cc4ccccc4)C2[C@H](C)[C@@]2(C)O[C@H]2C3/C=C/C/C=C\CNC(=O)[C@H](Cc2ccccc2)NC1=O (stereo partly specified)	0.762
C=CCC(OC(C)=O)[C@@H]1[C@@H](N(Cc2ccc(-c3cccc(C(F)(F)F)c3)o2)C(=O)c2cccc3ccccc23)c2cc(OCCCO)ccc2N1C(=O)c1ccc2ccccc2c1 (stereo partly specified)	0.307
COCCn1c(C(=O)N2CCCC2)cc2c1C[C@H]1CN(C(=O)c3ccccc3)[C@@](Cc3ccccc3)(C(=O)OC)[C@@H]21	0.386
C=CC[C@@]12N=C(c3ccc(OCCCO)cc3)O[C@@H]1c1ccccc1N(Cc1ccccc1)C2=O	1.72
C[C@]1(C(=O)NCC(F)(F)F)c2ccccc2C(=O)N(Cc2ccc(OC(F)(F)F)cc2)[C@H]1c1ccc(CO)cc1	0.344
O=C1N(CCS(=O)(=O)c2ccccc2)c2ccccc2[C@@H]2OC(c3ccc(OCCCO)cc3)=N[C@]12CCS(=O)(=O)c1ccccc1	0.833
CN(C)CCCC[C@@H]1NC(=O)[C@@H]2C[C@H](C(=O)NCCCCCCNC(=O)CS)[C@H](c3cccc(OCCO)c3)N2C1=O	0.333
[N-]=[N+]=Nc1ccccc1[C@@H]1OC(c2ccc(OCCCO)cc2)=N[C@]1(Cc1ccccc1)C(N)=O	-0.231
C=CC[C@]1(C(=O)N(C)C)COC(c2ccc(OCCCO)cc2)=N1	-0.39
O=C1O[C@@H](c2ccccc2)[C@@H](c2ccccc2)N2[C@@H](c3ccc(O)cc3)[C@]3(C(=O)Nc4ccc(C#CC5=CCCCC5)cc43)[C@@H](C(=O)N3CCCCCCC3)[C@H]12	1.16
CCCCC(=C=CC[C@@H](O)c1cccc(OCCO)c1)C[C@@H](O)COCc1ccccc1	-0.0311
[N-]=[N+]=NCc1ccccc1C[C@]1(C(=O)O)COC(c2ccc(OCCCO)cc2)=N1	-0.389
COC(=O)[C@]1(CO)N=C(c2ccc(OCCCO)cc2)O[C@@H]1c1ccccc1CN=[N+]=[N-]	0.227
COc1ccc(NN2C(C(O)c3cc(C(F)(F)F)cc(C(F)(F)F)c3)C=CC3C(=O)N(C4CCCCC4)C(=O)C32)cc1 (stereo unspecified)	0.535
CN(C)CCCC[C@@H]1NC(=O)[C@H]2C[C@@H](C(=O)NCc3ccc(F)cc3)[C@@H](c3ccc(O)cc3)N2C1=O	1.78

Structure (SMILES)	composite z-score
CCCC=C(CCC)[C@@H](NC(=O)c1ccccc1)c1ccc(C(=O)OC)cc1	0.748
C=CCC(OC(C)=O)[C@@H]1[C@@H](N(Cc2cccc3ccccc23)C(=O)c2cccc3ccccc23)c2cc(OCCCO)ccc2N1C(=O)Cc1ccc2ccccc2c1 (stereo partly specified)	0.0493
C=C(COC)/C(=C/C[C@@H](OC(C)=O)c1ccccc1OCCO)c1cc(C(=O)OC)ccc1OC	0.0363
CO[C@H]1O[C@H](CO)[C@@H](OC(=O)Nc2ccc(C(F)(F)F)cc2)[C@H](OC(=O)Nc2ccccc2-c2ccccc2)[C@@H]1OC(=O)Nc1ccccc1-c1ccccc1	1.32
CCOC(=O)C[C@H]1[C@H](OC(=O)c2ccc(-c3ccccc3)cc2)[C@@H](NC(=O)CC(C)C)c2cc(OCCCO)ccc2N1C(=O)Cc1ccc(OC)cc1	-0.316
CCOC(=O)C[C@H]1[C@H](OC(=O)c2cc3ccccc3oc2=O)[C@@H](NC(=O)C2CCCCC2)c2cc(OCCCO)ccc2N1C(=O)Cc1ccc(OC)cc1	0.909
N#Cc1ccc(C(O)C2C=CC3C(=O)NC(=O)C3N2Nc2ccccn2)cc1 (stereo unspecified)	-0.14
O=C1C2C=CC(C(O)c3cccs3)N(Nc3ccccc3)C2C(=O)N1c1ccccc1 (stereo unspecified)	-0.448
COC(=O)[C@@]1(Cc2ccc(OC)cc2)[C@H]2c3cc(C(=O)N4CCCC4)n(CCc4ccc(OC)c(Br)c4)c3C[C@H]2CN1C(=O)c1ccccc1	-0.802
CO[C@H]1O[C@H](CO)[C@@H](OC(=O)Nc2ccc(C(F)(F)F)cc2)[C@H](OC(=O)Nc2ccccc2-c2ccccc2)[C@H]1OC(=O)Nc1ccccc1-c1ccccc1	1.21
CCOC(=O)C1=C(C(=O)OCC)N(S(=O)(=O)CC[Si](C)(C)C)[C@H](c2ccccc2)CC1	0.472
CC(C)C(=C=CC[C@@H](O)c1ccccc1OCCO)C[C@@H](O)c1cc(Cl)cc(Cl)c1O	1.67
COc1ccc(C#Cc2ccc3c(c2)[C@]2(C(=O)N3)[C@H](C(=O)Nc3nc4ccccc4s3)[C@H]3C(=O)O[C@H](c4ccccc4)[C@H](c4ccccc4)N3[C@@H]2c2ccc(OCCO)cc2)cc1	0.994
CC(=O)n1cc(C(O)C2C=CC3C(=O)N(c4ccccc4)C(=O)C3N2Nc2ccccc2F)c2ccccc21 (stereo unspecified)	-0.872
COCCOC(=O)N1C(=O)[C@@]2(c3cc(C#CC4(O)CCCCCC4)ccc31)[C@H](c1ccc(OCCO)cc1)N1[C@H](c3ccccc3)[C@H](c3ccccc3)OC(=O)[C@H]1[C@@H]2C(N)=O	1.52
COc1cc2c(cc1O)C(c1ccc(CN3CCCC3)cc1)N(Cc1ccc([N+](=O)[O-])o1)CC2 (stereo unspecified)	-0.408
COc1ccc(CCNC(=O)[C@@]2(C)c3ccccc3C(=O)N(Cc3cc(C(F)(F)F)cc(C(F)(F)F)c3)[C@H]2c2ccc(CO)cc2)cc1	0.179
